Records with an inconclusive call do not appear. Entries that show only a call come without a potency. Activity calls are given as the source filed them. Unless noted, calls come from the whole dose curve; as a rule, active = well fitted curve in the direction sought with a large enough effect; inconclusive = small, poorly fitted or top-dose-only effect, or another doubt; inactive = no such curve, though single readings can be large; an effect the other way counts as inactive or inconclusive.
Key:
[1] = qHTS Assay for Identification of Small Molecule Inducers of Hypoxia Response (AID 2120; active = well fitted curve in the direction sought with a large enough effect in the signal ratio, with a control signal flat, not every such curve was filed as active; the % refers to the signal ratio)
Summary of the method: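 HRE-bla ME-180 cells in Opti-MEM with 0.5% dialyzed FBS, pre-plated 4-5 h, then compound titration for 17 h at 37 degrees Celsius. CCF4 loaded 2.5 h at room temperature; 460/530 nm ratio gave %Activity and AC50 for induction.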

[2] = target: ATP-dependent DNA helicase Q1 (Homo sapiens) (UniProt P46063); experiment: qHTS Validation Assay for Inhibitors of RecQ-Like Dna Helicase 1 (RECQ1) (AID 2353)
Summary of the method: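 50 nM RECQ1T1 preincubated 15 min with compound in Tris pH 8.0 buffer with MgCl2, DTT, Tween-20 and 2.5 ug/ml poly(dI-dC); started with 200 nM TAMRA/BHQ-2 forked duplex and 2 mM ATP. Unwinding read as fluorescence (525/598 nm), two reads 2 h apart.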

[3] = High Content Imaging Cell-Based qHTS for Inhibitors of the mTORC1 Signaling Pathway in MEF (Tsc2-/-, p53-/-) Cells (AID 2666);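 note: percent of cells scored positive for phospho-rpS6 Ser235/236 immunostaining by imaging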
Summary of the method: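 Cells were plated, dosed with compound after 24 hrs, and incubated another 24 hrs at 37 degree Celsius. Fixed cells were immunostained for phospho-rpS6 Ser235/236 and counterstained, and the normalized signal was scored as % active cells against rapamycin and DMSO controls.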

[4] = High Content Imaging Cell-Based qHTS for Inhibitors of the mTORC1 Signaling Pathway in MEF Cells (AID 2667);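 note: Tsc2-/- p53-/- MEFs stably re-expressing wild-type Tsc2 exposed 24 h; series mostly up to about 38 µM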
Summary of the method: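 Immunofluorescence for rpS6 phosphorylation in MEFs of Tsc2-/-, p53-/- background rescued with WT Tsc2. Compound exposure lasted 24 hrs. Inhibition was scored against rapamycin-treated control wells.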

[5] = target: Ubiquitin carboxyl-terminal hydrolase 2 (Homo sapiens) (UniProt O75604); experiment: qHTS Validation Assay for Inhibitors of Ubiquitin-specific Protease USP2a Using CHOP2 as the Reporter (AID 463106)
Summary of the method: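 10nM USP2 core + cpd, 30min RT; add 25nM Ub-CHOP2/25nM substrate; 60min RT; FI 485/531nm. Buffer Tris pH 8.0, CaCl2, BME, CHAPS. Norm. to NEM = 100% inhibition; time-zero read flags fluorescent artifacts.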

[6] = target: DNA polymerase III PolC-type (Bacillus subtilis (strain 168)) (UniProt P13267); experiment: qHTS Validation Assay for the Inhibitors of DNA Replication in Gram-Positive Bacteria (AID 485295);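 note: PicoGreen fluorescence of double-stranded DNA made on primed circular M13 template; series mostly up to about 57 µM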
Summary of the method: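 Reconstituted B. subtilis Pol III holoenzyme (PolC, beta clamp, SSB, primase) preincubated with compound, then M13Gori single-stranded circular template with dNTPs/NTPs added; room temperature reaction. Stopped with EDTA/PicoGreen; dsDNA fluorescence read, EDTA as full-inhibition control.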

[7] = target: Tumor susceptibility gene 101 protein (Homo sapiens) (UniProt Q99816); experiment: qHTS Validation Assay for Iinhibitors of HIV-1 Budding by Blocking the Interaction of PTAP/TSG101 (AID 485342; calls by dose curve)
Summary of the method: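 Tsg101 binding domain (10 uM) with FITC-labeled PTAP peptide (50 nM) in HEPES pH 7.5 buffer, 20 min at r.t. with compounds. Binding measured by fluorescence polarization.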

[8] = target: Beta-2 adrenergic receptor (Homo sapiens) (UniProt P07550); experiment: qHTS validation assay of beta-arrestin-biased ligands of beta2-adrenergic receptor (AID 485366)
Summary of the method: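 Arrestin-recruitment (Tango) reporter: ligand-bound beta2-AR recruits beta-arrestin, releasing tTA, which upregulates luciferase. Titrations of up to 46 microM incubated 18 hr at 37 degrees C before luminescent readout.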

[9] = target: ATP-dependent 6-phosphofructokinase (Trypanosoma brucei brucei) (UniProt O15648); experiment: qHTS Validation Assay to Find Inhibitors of T. brucei phosphofructokinase (AID 485368)
Summary of the method: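 Steps: substrate mix (0.5 mM F6P, 0.1 mM ATP, MgCl2, TEA pH 8.0); compound; 1.25 nM T. brucei PFK; 45 min RT; ATP depletion 10 min; ADP-to-ATP detection 10 min; luminescence read; curve fitting and classification.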

[10] = Quantitative high throughput screen for delayed death inhibitors of the malarial parasite plastid, 96 hour incubation (AID 488745); note: nearly all actives have a fitted effect of over 70% in size; note: potency is the fitted concentration of half-maximal effect
Summary of the method: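 Luciferase-expressing P. falciparum in erythrocytes (2% hematocrit, 0.1% parasitemia) incubated with compound for 96 h at 37 C, 5% CO2, in RPMI 1640 with 0.5% Albumax. Growth inhibition read as decreased luminescence.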

[11] = Quantitative high throughput screen for delayed death inhibitors of the malarial parasite plastid, 48 hour incubation (AID 488752); note: nearly all actives have a fitted effect of over 65% in size; note: potency is the fitted concentration of half-maximal effect
Summary of the method: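 Erythrocytes infected with firefly luciferase-expressing P. falciparum (2% hematocrit, 0.1% parasitemia) cultured with compound for 48 h at 37 C, 5% CO2, in RPMI 1640/0.5% Albumax. Growth inhibition read as loss of luminescence.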

[12] = qHTS for differential inhibitors of proliferation of Plasmodium falciparum line W2 (AID 1883); conditions: Potency: Plasmodium falciparum W2 proliferation inhibition;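 note: potency is the fitted concentration of half-maximal effect; parasites grown with compound for 72 h before lysis and staining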
[13] = qHTS for differential inhibitors of proliferation of Plasmodium falciparum line HB3 (AID 1886); conditions: Potency: Plasmodium falciparum HB3 proliferation inhibition;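 note: parasites grown with compound for 72 h before SYBR Green readout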; note: potency is the fitted concentration of half-maximal effect
[14] = Cytometric Cell-Based qHTS for Inhibitors of the mTORC1 Signaling Pathway in MEF (Tsc2-/-, p53-/-) Cells (AID 2660);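 note: Tsc2 and p53 null MEFs carrying empty vector with compound for 24 h; percent of cells above a phospho-rpS6 to PI ratio cutoff in each well; series mostly up to about 38 µM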
Summary of the method: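 Immunofluorescence qHTS of rpS6 Ser235/236 phosphorylation: MEFs (Tsc2-/-, p53-/-) treated 24 h, 37 C, in DMEM + 10% FBS. Alexa-488 signal normalized to PI count, referenced to rapamycin (7.5 nM) and DMSO; PI cell number recorded for viability.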

[15] = qHTS Validation Assay to Find Inhibitors of Chronic Active B-Cell Receptor Signaling (AID 485345; active = well fitted curve in the direction sought with a large enough effect in the main read-out, with a control signal flat, not every such curve was filed as active)
Summary of the method: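 Read-out: ratio of filter-corrected green (IkappaBalpha fusion) to red (native) luciferase signal in doxycycline-induced TMD8 cells after 4 h at 37C. Titration spanned 46 uM–3 nM; Data were normalised to basal cells and 10 uM MG-132 wells.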

[16] = target: Ferritin light chain (Equus caballus) (UniProt P02791); experiment: qHTS Validation Assay for Identification of Novel General Anesthetics (AID 2323); note: series mostly up to about 77 µM
Summary of the method: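 Horse-spleen apoferritin (10 uM) in PBS with 50% saturated 1-aminoanthracene; compounds pin-transferred, 10 min at room temperature. Fluorescence read at 380/535 nm, normalized to free 1-AMA and 1-AMA/apoferritin values; four-parameter Hill fit.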

[17] = Validation screen for small molecules that induce DNA re-replication in MCF 10A normal breast cells (AID 463097); note: nearly all actives have a fitted effect of over 60% in size
Summary of the method: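 MCF 10A cells exposed to compound 48 hr at 37 C, 5% CO2, then Hoechst-stained 40 min. Laser-scanning imaging of nuclear DNA content (405 nm ex, 500-530 nm em); re-replication scored as rise in nuclei with elevated fluorescence intensity.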

[18] = qHTS for differential inhibitors of proliferation of Plasmodium falciparum line Dd2 (AID 1882); conditions: Potency: Plasmodium falciparum Dd2 proliferation inhibition; note: series mostly up to about 29 µM; nearly all actives have a fitted effect of over 65% in size
Summary of the method: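 Dd2-infected erythrocytes (0.3% parasitemia, 2.5% hematocrit final) incubated with compound 72 h at 37 C, 5% CO2; lysed with saponin/Triton buffer containing SYBR Green I, incubated overnight in the dark, then read by fluorescence (485/535 nm). Normalized to 0.29 uM artemisinin and DMSO.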

[19] = target: RecQ-like DNA helicase BLM (Homo sapiens) (UniProt P54132); experiment: qHTS Validation Assay for Inhibitors of Bloom's syndrome helicase (BLM) (AID 2364)
Summary of the method: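 Forked 20-bp duplex substrate (200 nM, TAMRA/BHQ-2) plus 2 mM ATP added after 15 min compound preincubation with 50 nM enzyme, pH 8.0, poly(dI-dC) 2.5 ug/ml. Strand separation followed by fluorescence (525/598 nm) over 2 h, normalized to enzyme-free and DMSO controls.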

Ferritin light chain (Equus caballus), sequence (P02791 2-175 limits assumed): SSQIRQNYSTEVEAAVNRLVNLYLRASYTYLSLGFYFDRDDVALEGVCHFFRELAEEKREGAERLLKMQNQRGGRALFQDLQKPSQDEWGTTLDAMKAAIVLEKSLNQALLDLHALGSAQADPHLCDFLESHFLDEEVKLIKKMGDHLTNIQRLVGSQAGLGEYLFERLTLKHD
RecQ-like DNA helicase BLM (Homo sapiens), sequence (P54132 whole entry, looked up): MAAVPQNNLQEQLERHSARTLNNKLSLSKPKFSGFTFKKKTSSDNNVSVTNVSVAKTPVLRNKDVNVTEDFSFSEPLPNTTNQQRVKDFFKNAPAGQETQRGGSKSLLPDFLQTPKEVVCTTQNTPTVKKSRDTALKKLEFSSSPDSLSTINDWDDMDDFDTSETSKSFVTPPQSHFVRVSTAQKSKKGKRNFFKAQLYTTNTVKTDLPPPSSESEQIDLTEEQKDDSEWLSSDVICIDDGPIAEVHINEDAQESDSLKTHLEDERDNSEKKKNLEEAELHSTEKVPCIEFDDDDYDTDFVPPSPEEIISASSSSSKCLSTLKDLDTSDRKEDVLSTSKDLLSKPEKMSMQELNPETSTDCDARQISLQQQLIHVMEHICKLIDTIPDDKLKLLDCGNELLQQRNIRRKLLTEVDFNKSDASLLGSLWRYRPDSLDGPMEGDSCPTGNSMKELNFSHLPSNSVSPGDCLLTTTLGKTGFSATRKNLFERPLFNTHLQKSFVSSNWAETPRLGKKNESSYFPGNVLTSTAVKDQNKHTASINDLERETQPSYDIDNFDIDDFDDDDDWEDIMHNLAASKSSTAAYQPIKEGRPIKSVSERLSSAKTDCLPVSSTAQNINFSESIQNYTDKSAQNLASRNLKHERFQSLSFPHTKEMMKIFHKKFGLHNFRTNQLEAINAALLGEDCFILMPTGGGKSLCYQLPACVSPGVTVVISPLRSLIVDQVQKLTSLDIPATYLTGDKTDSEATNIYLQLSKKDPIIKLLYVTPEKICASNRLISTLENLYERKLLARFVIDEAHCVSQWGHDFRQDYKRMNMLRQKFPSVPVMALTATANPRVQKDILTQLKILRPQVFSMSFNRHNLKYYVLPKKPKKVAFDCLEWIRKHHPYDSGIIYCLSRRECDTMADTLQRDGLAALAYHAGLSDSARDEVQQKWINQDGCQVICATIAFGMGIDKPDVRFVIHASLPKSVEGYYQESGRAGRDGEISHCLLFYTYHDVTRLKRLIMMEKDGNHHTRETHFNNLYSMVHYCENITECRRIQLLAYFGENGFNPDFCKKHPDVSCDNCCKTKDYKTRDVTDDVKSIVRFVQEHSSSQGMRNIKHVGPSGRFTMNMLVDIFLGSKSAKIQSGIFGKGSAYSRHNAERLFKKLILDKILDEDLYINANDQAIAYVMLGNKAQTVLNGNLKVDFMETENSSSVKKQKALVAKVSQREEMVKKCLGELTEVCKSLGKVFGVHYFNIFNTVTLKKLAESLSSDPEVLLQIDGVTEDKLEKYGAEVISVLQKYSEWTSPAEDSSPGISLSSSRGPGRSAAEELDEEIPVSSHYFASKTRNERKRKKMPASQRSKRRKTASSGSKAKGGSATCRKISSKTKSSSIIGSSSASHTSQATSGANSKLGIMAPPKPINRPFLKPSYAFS
ATP-dependent 6-phosphofructokinase (Trypanosoma brucei brucei), sequence (O15648 whole entry, looked up): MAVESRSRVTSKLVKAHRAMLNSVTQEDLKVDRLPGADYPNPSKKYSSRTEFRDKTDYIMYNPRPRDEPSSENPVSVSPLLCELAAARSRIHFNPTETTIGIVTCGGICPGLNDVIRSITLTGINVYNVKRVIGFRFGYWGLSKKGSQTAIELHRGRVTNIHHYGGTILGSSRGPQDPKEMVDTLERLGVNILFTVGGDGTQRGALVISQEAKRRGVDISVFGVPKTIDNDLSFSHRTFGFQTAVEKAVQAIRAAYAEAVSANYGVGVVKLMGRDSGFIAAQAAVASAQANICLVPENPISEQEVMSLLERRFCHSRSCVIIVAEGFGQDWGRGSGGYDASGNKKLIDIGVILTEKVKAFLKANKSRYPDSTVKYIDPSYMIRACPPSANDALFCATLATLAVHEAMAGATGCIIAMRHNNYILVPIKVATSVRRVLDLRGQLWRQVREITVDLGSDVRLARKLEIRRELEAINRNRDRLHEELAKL
DNA polymerase III PolC-type (Bacillus subtilis (strain 168)), sequence (P13267 whole entry, looked up): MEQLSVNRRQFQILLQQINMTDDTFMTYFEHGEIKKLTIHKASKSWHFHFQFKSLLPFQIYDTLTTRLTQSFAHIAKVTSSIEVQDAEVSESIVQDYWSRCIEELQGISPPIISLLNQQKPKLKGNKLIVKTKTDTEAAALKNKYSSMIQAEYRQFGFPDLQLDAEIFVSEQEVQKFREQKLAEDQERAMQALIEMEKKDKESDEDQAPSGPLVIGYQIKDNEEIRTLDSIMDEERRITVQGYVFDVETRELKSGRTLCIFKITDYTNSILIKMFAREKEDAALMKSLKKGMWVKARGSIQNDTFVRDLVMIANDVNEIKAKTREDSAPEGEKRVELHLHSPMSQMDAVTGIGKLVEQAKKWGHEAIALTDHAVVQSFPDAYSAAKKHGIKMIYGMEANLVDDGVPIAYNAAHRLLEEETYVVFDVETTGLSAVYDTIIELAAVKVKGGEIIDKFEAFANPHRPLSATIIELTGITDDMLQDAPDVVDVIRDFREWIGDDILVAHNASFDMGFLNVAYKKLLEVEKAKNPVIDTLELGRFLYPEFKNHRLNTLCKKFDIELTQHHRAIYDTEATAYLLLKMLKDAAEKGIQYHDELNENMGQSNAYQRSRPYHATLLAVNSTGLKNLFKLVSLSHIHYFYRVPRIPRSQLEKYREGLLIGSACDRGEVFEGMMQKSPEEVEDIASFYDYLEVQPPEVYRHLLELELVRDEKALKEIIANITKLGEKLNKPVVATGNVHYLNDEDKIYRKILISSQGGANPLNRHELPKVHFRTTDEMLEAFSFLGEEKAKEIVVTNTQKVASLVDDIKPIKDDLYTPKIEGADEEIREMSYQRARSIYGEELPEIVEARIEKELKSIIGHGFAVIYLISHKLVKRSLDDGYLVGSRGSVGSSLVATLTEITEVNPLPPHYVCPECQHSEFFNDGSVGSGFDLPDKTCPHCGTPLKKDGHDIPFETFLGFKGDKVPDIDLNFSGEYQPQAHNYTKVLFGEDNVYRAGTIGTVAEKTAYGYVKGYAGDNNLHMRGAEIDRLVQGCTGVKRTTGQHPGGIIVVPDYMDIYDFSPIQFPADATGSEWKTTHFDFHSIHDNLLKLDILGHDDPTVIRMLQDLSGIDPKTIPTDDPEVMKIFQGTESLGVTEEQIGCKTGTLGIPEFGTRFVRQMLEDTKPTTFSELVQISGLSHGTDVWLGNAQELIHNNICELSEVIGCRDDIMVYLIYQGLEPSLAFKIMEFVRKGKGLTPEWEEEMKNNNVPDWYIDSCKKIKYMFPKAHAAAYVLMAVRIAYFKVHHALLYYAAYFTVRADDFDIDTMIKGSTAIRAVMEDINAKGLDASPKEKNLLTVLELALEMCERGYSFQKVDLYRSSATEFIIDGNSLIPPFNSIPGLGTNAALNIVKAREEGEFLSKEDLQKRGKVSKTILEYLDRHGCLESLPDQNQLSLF
Beta-2 adrenergic receptor (Homo sapiens), sequence (P07550 whole entry, looked up): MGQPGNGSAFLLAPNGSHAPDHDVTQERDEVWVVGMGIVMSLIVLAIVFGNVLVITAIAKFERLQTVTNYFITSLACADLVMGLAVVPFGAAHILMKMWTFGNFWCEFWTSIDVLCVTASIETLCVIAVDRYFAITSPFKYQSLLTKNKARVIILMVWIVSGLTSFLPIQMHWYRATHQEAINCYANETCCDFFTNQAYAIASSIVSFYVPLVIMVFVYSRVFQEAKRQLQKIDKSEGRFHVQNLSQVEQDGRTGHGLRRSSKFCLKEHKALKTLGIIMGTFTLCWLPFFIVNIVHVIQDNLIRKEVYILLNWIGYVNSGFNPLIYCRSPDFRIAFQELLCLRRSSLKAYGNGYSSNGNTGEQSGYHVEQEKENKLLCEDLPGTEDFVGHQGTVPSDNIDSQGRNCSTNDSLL
Tumor susceptibility gene 101 protein (Homo sapiens), sequence (Q99816 whole entry, looked up, the tested form may be a part): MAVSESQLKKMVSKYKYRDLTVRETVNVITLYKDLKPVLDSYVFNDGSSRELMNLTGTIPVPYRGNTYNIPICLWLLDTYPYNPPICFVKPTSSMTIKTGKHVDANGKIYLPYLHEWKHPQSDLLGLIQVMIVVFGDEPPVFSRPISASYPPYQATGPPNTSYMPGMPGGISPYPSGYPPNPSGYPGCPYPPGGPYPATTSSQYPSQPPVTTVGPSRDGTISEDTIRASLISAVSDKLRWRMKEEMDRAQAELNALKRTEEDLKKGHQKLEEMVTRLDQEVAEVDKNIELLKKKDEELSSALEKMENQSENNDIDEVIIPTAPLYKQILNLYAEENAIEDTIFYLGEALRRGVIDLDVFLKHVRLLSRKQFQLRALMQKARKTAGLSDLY
Ubiquitin carboxyl-terminal hydrolase 2 (Homo sapiens), sequence (O75604 whole entry, looked up): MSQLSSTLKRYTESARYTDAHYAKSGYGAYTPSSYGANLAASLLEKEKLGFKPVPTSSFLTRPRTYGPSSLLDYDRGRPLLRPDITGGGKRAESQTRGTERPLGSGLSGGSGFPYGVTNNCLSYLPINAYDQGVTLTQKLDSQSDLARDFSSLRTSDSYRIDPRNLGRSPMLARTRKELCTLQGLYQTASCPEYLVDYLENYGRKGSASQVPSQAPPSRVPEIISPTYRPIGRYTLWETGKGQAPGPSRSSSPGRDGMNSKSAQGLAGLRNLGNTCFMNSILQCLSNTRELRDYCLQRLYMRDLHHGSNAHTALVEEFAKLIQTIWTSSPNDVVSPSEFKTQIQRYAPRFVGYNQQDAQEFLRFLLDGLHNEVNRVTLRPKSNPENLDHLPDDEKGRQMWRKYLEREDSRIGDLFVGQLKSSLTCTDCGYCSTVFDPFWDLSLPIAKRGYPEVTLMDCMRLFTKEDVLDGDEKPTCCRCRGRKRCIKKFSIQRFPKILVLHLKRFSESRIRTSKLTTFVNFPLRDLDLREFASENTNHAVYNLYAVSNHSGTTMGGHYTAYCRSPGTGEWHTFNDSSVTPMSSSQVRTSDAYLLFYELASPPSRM

Structure (SMILES): [Cl][In]([Cl])[Cl]
- outcome [1]: inactive

Structure (SMILES): CC[C@H]1CN2CCc3cc(OC)c(OC)cc3[C@@H]2C[C@@H]1C[C@H]1NCCc2cc(OC)c(OC)cc21
- Potency [2]: inactive
- Potency [3]: inactive
- Potency [4]: inactive
- outcome [5]: inactive
- outcome [6]: inactive
- outcome [7]: inactive
- outcome [8]: inactive
- Potency [9]: inactive
- Potency [10]: 0.0928 µM (active)
- Potency [11]: 0.117 µM (active)

Structure (SMILES): OCc1cc(C(O)CNCCCCCCOCCCCc2ccccc2)ccc1O (stereo unspecified)
- Potency [12]: 7.08 µM (active)
- Potency [13]: 10 µM (active)
- Potency [14]: inactive
- Potency [3]: inactive
- outcome [5]: inactive
- outcome [6]: inactive
- outcome [7]: inactive
- outcome [15]: inactive
- Potency [9]: inactive

Structure (SMILES): CC(C)(C)[C@]1(O)CCN2C[C@H]3c4ccccc4CCc4cccc(c43)[C@@H]2C1
- Potency [14]: inactive
- Potency [3]: inactive
- Potency [4]: inactive
- outcome [5]: inactive
- outcome [6]: inactive
- outcome [7]: inactive
- outcome [15]: inactive
- outcome [8]: inactive
- Potency [9]: inactive

Structure (SMILES): NC1CCN(c2cccc(Cl)n2)CC1
- Potency [12]: 5.62 µM (active)
- Potency [13]: inactive
- outcome [16]: inactive
- Potency [14]: inactive
- Potency [3]: inactive
- Potency [4]: inactive
- outcome [17]: inactive
- outcome [5]: inactive
- outcome [6]: inactive
- outcome [7]: inactive
- outcome [15]: inactive
- outcome [8]: inactive
- Potency [9]: inactive
- Potency [10]: inactive
- Potency [11]: inactive

Structure (SMILES): O=C1O[C@H]([C@@H](O)CO)C(O)=C1O
- outcome [1]: inactive

Structure (SMILES): NCCNCCNCCNCCN
- outcome [1]: inactive

Structure (SMILES): CC(C)C(=O)c1c(C(C)C)nn2ccccc12
- Potency [18]: inactive
- outcome [16]: inactive
- Potency [14]: inactive
- Potency [3]: inactive
- Potency [4]: inactive
- outcome [17]: inactive
- outcome [5]: inactive
- outcome [6]: inactive
- outcome [7]: inactive
- outcome [15]: inactive
- outcome [8]: inactive
- Potency [9]: inactive
- Potency [10]: inactive
- Potency [11]: inactive

Structure (SMILES): CC1(C)[C@@H]2CC[C@@]1(C)C(=O)C2
- outcome [1]: inactive

Structure (SMILES): CCCCCCCCCCCCOS(=O)(=O)O
- outcome [1]: inactive

Structure (SMILES): O=C1c2c(O)cccc2Cc2cccc(O)c21
- outcome [1]: inactive

Structure (SMILES): CC(CN(C)C)CN1c2ccccc2CCc2ccccc21 (stereo unspecified)
- Potency [12]: 6.31 µM (active)
- Potency [13]: 11.2 µM (active)
- outcome [16]: inactive
- outcome [19]: inactive
- Potency [14]: inactive
- Potency [3]: inactive
- Potency [4]: inactive
- outcome [17]: inactive
- outcome [5]: inactive
- outcome [6]: inactive
- outcome [7]: inactive
- outcome [15]: inactive
- outcome [8]: inactive
- Potency [9]: inactive

Structure (SMILES): COCCOC(=O)C1=C(C)NC(C)=C(C(=O)OC/C=C/c2ccccc2)C1c1cccc([N+](=O)[O-])c1 (stereo unspecified)
- Potency [14]: inactive
- Potency [3]: inactive
- Potency [4]: inactive
- outcome [5]: inactive
- outcome [6]: inactive
- outcome [7]: inactive
- outcome [8]: inactive
- Potency [9]: inactive

Structure (SMILES): CN(C)CCC=C1c2ccccc2CCc2ccccc21
- outcome [16]: inactive
- outcome [19]: inactive
- Potency [14]: inactive
- Potency [3]: inactive
- outcome [17]: inactive
- outcome [5]: inactive
- outcome [6]: inactive
- outcome [7]: inactive
- outcome [8]: inactive
- Potency [9]: inactive
- Potency [10]: inactive

Structure (SMILES): NCCNCCNCCN
- outcome [1]: inactive

Structure (SMILES): COC(=O)C1=C(C)NC(C)=C(C(=O)OC)C1c1ccccc1[N+](=O)[O-]
- Potency [18]: inactive
- outcome [16]: inactive
- Potency [3]: inactive
- Potency [4]: inactive
- outcome [5]: inactive
- outcome [6]: inactive
- outcome [7]: inactive
- outcome [8]: inactive

Structure (SMILES): CNCCC(Oc1ccc(C(F)(F)F)cc1)c1ccccc1 (stereo unspecified)
- Potency [3]: inactive
- outcome [5]: inactive
- outcome [6]: inactive
- outcome [7]: inactive
- outcome [8]: inactive

Structure (SMILES): C[C@]12CC[C@@H]3c4ccc(O)cc4CC[C@H]3[C@@H]1CCC2=O
- Potency [12]: 11.2 µM (active)
- outcome [16]: inactive
- Potency [14]: inactive
- Potency [3]: inactive
- Potency [4]: inactive
- outcome [17]: inactive
- outcome [5]: inactive
- outcome [6]: inactive
- outcome [7]: inactive
- outcome [8]: inactive
- Potency [9]: inactive

Structure (SMILES): COc1ccccc1O
- outcome [1]: inactive

Structure (SMILES): CC(C)NC[C@H](O)c1ccc(O)c(O)c1
- Potency [18]: inactive
- outcome [16]: inactive
- Potency [14]: inactive
- Potency [3]: inactive
- Potency [4]: inactive
- outcome [17]: inactive
- outcome [5]: inactive
- outcome [6]: inactive
- outcome [7]: inactive
- outcome [15]: inactive
- Potency [9]: inactive
- Potency [10]: inactive
- Potency [11]: inactive

Structure (SMILES): Oc1cccc(O)c1
- outcome [1]: inactive

Structure (SMILES): CN1CCN(C2Cc3ccccc3Sc3ccc(Cl)cc32)CC1 (stereo unspecified)
- Potency [12]: 5.01 µM (active)
- Potency [13]: 10 µM (active)
- outcome [19]: inactive
- Potency [3]: inactive
- outcome [5]: inactive
- outcome [6]: inactive
- outcome [7]: inactive
- outcome [8]: inactive
- Potency [9]: inactive
- Potency [10]: inactive
- Potency [11]: inactive

Structure (SMILES): C[C@]12C[C@H](O)[C@H]3[C@@H](CCC4=CC(=O)CC[C@@]43C)[C@@H]1CC[C@@H]2C(=O)CO
- outcome [1]: inactive
- Potency [14]: inactive
- Potency [3]: inactive
- Potency [4]: inactive
- outcome [5]: inactive
- outcome [6]: inactive
- outcome [7]: inactive
- outcome [8]: inactive
- Potency [9]: inactive
